Among the data in PubChem BioAssay AID588726 (The Scripps Research Institute Molecular Screening Center, 2011) are inhibition values, retold here.

Among all 360,000 compounds or so, about 8,200 (2.3%) were called active. The sample as a whole holds a higher share of actives than the screen did. Values without a mark were called inactive. Cut-off read from the data, not from the text of the source: active = inhibition above about 27%; inactive = the rest.

The inhibition is the change of the read-out against control, counted positive when it falls.

In the experiment the target is Fructose-bisphosphate aldolase (Mycobacterium tuberculosis (strain ATCC 25618 / H37Rv)) (UniProt P9WQA3). Briefly: Mtb FBA enzyme inhibitors, primary screen, biochemical, fluorescence, strain H37Rv (AID 588726).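 Note: 0% = vehicle and 100% = reference inhibitor.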 The conditions noted are these: purified M. tuberculosis FBA, fluorescence read-out, at 1 µM, stronger effect = higher value.
Fructose-bisphosphate aldolase (Mycobacterium tuberculosis (strain ATCC 25618 / H37Rv)), sequence (P9WQA3 whole entry, looked up): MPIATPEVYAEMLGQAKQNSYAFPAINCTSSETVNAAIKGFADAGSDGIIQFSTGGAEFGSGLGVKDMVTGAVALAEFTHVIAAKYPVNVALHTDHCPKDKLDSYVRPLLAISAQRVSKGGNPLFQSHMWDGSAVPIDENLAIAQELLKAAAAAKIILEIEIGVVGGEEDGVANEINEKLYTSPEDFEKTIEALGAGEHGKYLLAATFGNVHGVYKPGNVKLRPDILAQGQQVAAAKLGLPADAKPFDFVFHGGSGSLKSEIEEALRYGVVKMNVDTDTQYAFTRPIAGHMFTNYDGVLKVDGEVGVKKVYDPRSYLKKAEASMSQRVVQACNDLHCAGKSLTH
As for `CCSc1nc(=S)n(CC)c(C)c1C(C)=O`, the inhibition is -0.42%. To `CCCCNc1nc2ccccc2nc1NS(=O)(=O)c1cccs1` belongs 6.38%; to `COc1ccc(/C=N/NC(=O)C(C)N(c2ccc(OC)cc2)S(C)(=O)=O)cc1` (centres undefined), -1.16%; to `COc1ccc(C)cc1S(=O)(=O)NCCc1ccccc1`, -6.6%. To `CN(C)c1ccc(/C=N/NC(=O)C(O)c2ccc(Br)cc2)cc1` (centres undefined) belongs 39.7% (active). To `Cc1nc(N=C(N)N)nc2c(C)cccc12` belongs 8%; to `CC(C)n1ncc2c(C(=O)NCc3ccccc3CN(C)C)cc(C3CC3)nc21`, 29.8% (active). `CCc1nc2ccccc2c(C(=O)OC2CCCCC2=O)c1C` (centres undefined): the inhibition is 0.09%. To `COc1ccc2cc(CCl)c(Cl)nc2c1` belongs 0.58%; to `CCN(CC)C(=O)Oc1ccc(Br)cc1C(=O)Nc1ccc(F)c(Cl)c1`, -6.9%. To `COc1ccc(C)cc1NC(=O)c1[nH]c(C)c(C(C)=O)c1C` belongs 0.08%. On to `Cc1c(NC(=O)C(C)OC(=O)c2ccccc2O)c(=O)n(-c2ccccc2)n1C` (centres undefined), for which the inhibition was -3.77%. To `COc1ccc(NC(=O)C2Cc3c(-c4ccc(Cl)cc4)ccnc3O2)cc1` (centres undefined) belongs -1.52%. To `O=C(Nc1cccc(Cl)c1)c1cncn1-c1ccc(F)cc1` belongs 6.15%; to `O=C(OCC(=O)N1CCCC1=O)c1cc(S(=O)(=O)N2CCOCC2)ccc1Cl`, -0.38%.

In the case of `COc1ccc(C(=O)Cn2nnc(-c3ccc(N4CCOCC4)cc3)n2)cc1OC`, the inhibition is -1.43%. With `Cc1ccc2[nH]c3c(=O)n(Cc4ccccn4)cnc3c2c1` the figure was 29.9% (active). With `C=CCn1c(SCc2nnc(-c3ccccc3)o2)nnc1C(O)c1ccccc1` (centres undefined) the figure was 1.46%; with `CCCCC(CC)CNC(=O)CCCCn1c(=O)[nH]c2ccsc2c1=O` (centres undefined), -2.17%. Turning to `CN1CCC2(CC1)NC(=O)NC2=O`, the inhibition is 0.25%.

Turning to `CCC1CCCCN1CCCNC(=O)c1cc2c(Cl)nc3ccccc3c2s1` (centres undefined), the inhibition is -4.11%. In the case of `O=c1cc(C(F)(F)F)[nH]c(=O)n1C1CCCCC1`, the inhibition was -0.44%. For the compound `O=C(COc1ccccc1Cl)N1CCCCCCC1`, the inhibition is 3.37%. With `Cc1noc(C)c1COc1ccc2ccc(=O)oc2c1` the figure was 28.6% (active). To `CC(=O)c1ccc(NC(=O)CSc2nc3ccccc3c(=O)n2CCCN2CCOCC2)cc1` belongs -0.35%; to `CCCCCn1c(=O)c(C(=O)OCC)c(Cl)c2ccccc21`, 1.96%; to `COCCNC(=O)c1onc(CSc2cccc(C)c2)c1C(=O)O`, 1.01%.

Take `O=C(c1ccccc1)c1cc(-c2ccccn2)c(N2CCOCC2)s1`: the inhibition was -4.69%. With `COc1ccc(C(F)(F)F)cc1N/C=C\c1nnnn1-c1ccc(C)cc1` the figure was 1.79%; with `Fc1cnc(N2CCOCC2)nc1NCc1ccccc1`, 15.4%; with `Cc1cc(NC(=O)CCN2CCN(Cc3ccccc3)CC2)ccc1Br`, 0.67%. Consider `CSc1ccc(/C=N/N2CCN(Cc3ccccc3Cl)CC2)cc1`, for which the inhibition was -4.01%.

Take `Cc1ccc(OCC(=O)Nc2ccc3oc(=O)ccc3c2)cc1C`: the inhibition is 1.09%. With `COc1ccccc1NC(=O)COc1ccc(C(=O)OCC(=O)N(C(C)C)C(C)C)cc1OC` the figure was 33.2% (active); with `COc1ccc(C(=O)CN2C(=O)NC3(CCc4ccccc43)C2=O)c(OC)c1` (centres undefined), 1.92%. With `COc1ccc(Cc2cc(-c3ccc(F)cc3)n[nH]c2=O)cc1` the figure was -0.22%; with `CSc1ccc(CN2CCC2(C)C(=O)Nc2ccc(C)c(O)c2)cc1` (centres undefined), -1.62%. With `Cc1c(C)c2ccc(OCC(=O)N3CCN(c4cccc(Cl)c4)CC3)cc2oc1=O` the figure was 6.95%; with `CCN(CC)CCC(c1ccc2c(c1)OCO2)c1c(OC)cc(OC)c2c(-c3ccccc3)cc(=O)oc12` (centres undefined), 4.6%; with `CCN1CCc2c(C#N)c(NCc3ccccc3)nc(NCCO)c2C1`, 33.9% (active).

Consider `COc1ccc(-c2nn(-c3ccccc3)cc2CN2CCCO2)c(F)c1`, for which the inhibition is -2.2%. With `CC(=O)Nc1ccc(Sc2ccccc2C(=O)N2CCCC2)cn1` the figure was 1.32%; with `COc1cc(OC)cc(C(=O)Nc2ccc(-c3nc4ccccc4o3)c(O)c2)c1`, 38% (active); with `CC(C(=O)N1CCN(c2ccccc2F)CC1)c1ccc([N+](=O)[O-])cc1` (centres undefined), -0.87%. With `Cc1nn(-c2ccccc2)nc1C(=O)OCC(=O)N1CCCCC1C` (centres undefined) the figure was 31.5% (active); with `CCNC(=O)COC(=O)CCNC(=O)c1cccc(C)c1`, -2.08%; with `CCC12CN3CC(CC)(CN(C1)C31C(=O)N(C)c3ccc(C)cc31)C2=O` (centres undefined), -4.48%. With `O=C(CCC(=O)N/N=C/c1ccc(Br)o1)N/N=C/c1ccc(Br)o1` the figure was 31.8% (active); with `CC(=O)NC1=NC(=O)CS1`, 3.59%; with `CN(CCc1ccccn1)S(=O)(=O)c1ccc2c3c(cccc13)C(=O)N2`, 50.8% (active).

For the compound `N#CCC(=O)NC1CCC(CC2CCC(NC(=O)CC#N)CC2)CC1` (centres undefined), the inhibition is 3.18%. With `COc1cc2sc(C)nc2cc1C` the figure was 4.23%; with `CC1(C(=O)NCC2CCOCC2)Cc2c(-c3cccc(C(N)=O)c3)ccnc2O1` (centres undefined), -0.46%; with `CCCC(C(=O)NCc1ccco1)N(C(=O)CNS(=O)(=O)c1ccccc1)C1CCCC1` (centres undefined), 0.18%. With `Cc1ccc(Br)c(NS(=O)(=O)c2cccc(C(=O)N3CCNC(=O)C3)c2)c1` the figure was -3.11%; with `O=C1[C@@H](c2ccccc2)[C@@H](c2ccccc2)N1c1cccnc1`, 4.74%; with `CCC(=O)Nc1cccc(C2=NOC3(C2)C[C@@H](C(N)=O)N(C(=O)c2cc([N+](=O)[O-])cc([N+](=O)[O-])c2C)C3)c1` (some centres undefined), -2.54%. With `CC(=O)N1CCOc2ccc(S(=O)(=O)N3CCC(C(=O)Nc4ccccc4F)CC3)cc21` the figure was 3.64%; with `CCCOc1ccc2c3c(c(=O)oc2c1OCCC)CCC3`, 16%; with `CCN(CC)CCCNC(=O)COc1ccc2oc3c(c2c1)CCCC3`, 0.55%. On to `Cc1nc(N2CCOCC2)c2c(C)c(C(=O)Nc3ccc(C(F)(F)F)cc3)sc2n1`, for which the inhibition is 2.82%. With `CCc1cc(=O)oc2cc(C)cc(OC(C)C(=O)O)c12` (centres undefined) the figure was 176% (active); with `CN(Cc1ccccc1Cl)C(=O)C1CCC(=O)N(CCc2cccc(F)c2)C1` (centres undefined), -0.04%; with `COc1ccc(NC(=O)C2Cc3c(-c4ccc5c(c4)OCO5)ccnc3O2)cn1` (centres undefined), 64.8% (active). To `NS(=O)(=O)c1ccc(N2C(=O)C3C4CC(C(Br)C4Br)C3C2=O)cc1` (centres undefined) belongs 2.97%. To `CS(=O)(=O)Nc1ccc(C(=O)N2CCCC2)cc1` belongs 4.14%.

With `CC(=O)N1CC(=O)N(CC(=O)Nc2ccc(Br)cc2)C1=S`, the inhibition was -0.11%. Consider `Nc1ncnc2c1ncn2[C@@H]1O[C@H](C(=O)N2CCCN(Cc3ccccc3F)CC2)[C@@H](O)[C@H]1O`, for which the inhibition is -2.6%. Consider `COCCCN1C(=O)C(=O)/C(=C(/O)c2ccc(S(=O)(=O)N3CCOCC3)cc2)C1c1ccc(F)cc1` (centres undefined), for which the inhibition was 4.42%. `O=C(Nc1ccc(N2CCN(C(=O)c3ccccc3)CC2)c(Cl)c1)c1cccnc1`: the inhibition is -4.3%. To `CN(C(=O)COC(=O)c1cc(-c2ccco2)nc2ccccc12)C1CCS(=O)(=O)C1` (centres undefined) belongs 4.55%; to `O=C(CCS(=O)(=O)Cc1ccccc1F)NCCCN1CCCCC1`, -1.06%. With `Cc1ccc2c(Cl)c(C(=O)NCCCn3ccnc3)sc2c1` the figure was -2.28%; with `C=CCC1(C(=O)N(C)Cc2ccccc2)CCN(C(=O)OC(C)(C)C)CC1`, -0.41%.

Take `Cc1cccn2c(=O)c3cc(C(=O)NCCN4CCOCC4)c(=N)n(Cc4cccnc4)c3nc12`: the inhibition was 131% (active). With `COc1ccc(CCNC(=O)c2cc3sccc3n2C)cc1OC` the figure was 6.99%; with `COc1cc(Cl)c(C)cc1NC(=O)COC(=O)c1cc(SC)ccc1Cl`, 7.33%. To `CC(C)(C)CN1CCNC(=O)C1CC(=O)NC1Cc2ccccc2C1` (centres undefined) belongs 1.64%. With `CCOC(=O)N1CCN(CC(=O)Nc2ccc(F)cc2)CC1` the figure was -0.85%; with `COc1ccc(CNC(=O)C[C@H]2C[C@H](C(=O)N3CCOCC3)[C@@]3(C)c4[nH]c5cc(CCC(=O)N(C)C)ccc5c4CCN3C2=O)cc1OC`, -3.63%; with `Cn1ncc(N2CCN(S(=O)(=O)c3ccc(Br)cc3)CC2)c(Cl)c1=O`, -2.21%. For the compound `CC(C)(C)OC(=O)Nc1ccc([C@@H](NC(=O)OC(C)(C)C)C(=O)OC(C)(C)C)cc1`, the inhibition was -1.85%. To `NC(=O)COc1ccc2c3c(c(=O)oc2c1)CCCCC3` belongs 114% (active). To `CCOCCCNc1c(CC)c(C)c(C#N)c2nc3ccccc3n12` belongs 4.3%.

In the case of `Cc1nc2c(-c3ccccc3)c(C)[nH]n2c(=O)c1Cl`, the inhibition was 47.5% (active). To `Cc1cc(C(=O)OCC(=O)NCc2ccco2)c(C)n1-c1ccccc1` belongs -0.83%. With `COc1ccc(NC(=O)C2(C)Cc3c(-c4cccc(NC(C)=O)c4)ccnc3O2)cc1` (centres undefined) the figure was 5.4%.

For `Cc1nc2ccc(NC(=O)C3CCCCC3)cc2s1`, the inhibition was 2.5%. To `CCN(C(=O)Cc1c(C(=O)O)n(CC)c2ccccc12)c1ccccc1C` belongs 0.97%. With `CCC(C)(C)C1CCC(=NNC(=O)c2ccc(Br)o2)CC1` (centres undefined) the figure was -1.67%; with `NC(=O)CC[C@@H]1NC(=O)[C@@H]2CCCN2C(=O)c2cc([N+](=O)[O-])cc(F)c2NCCC[C@@H](C(N)=O)NC1=O`, -3.88%. Take `O=C(O)CC(Cn1cnnn1)c1ccccc1` (centres undefined): the inhibition was 3.12%. With `CCOc1ccc(C(=O)Nc2c3c(nn2-c2ccccc2)CS(=O)(=O)C3)cc1` the figure was 0.76%; with `COc1ccc(C(C(=O)NC2CCCC2)N(CCCO)C(=O)Cn2nnc(-c3ccc(C)o3)n2)cc1` (centres undefined), 0.22%.
